PubChem BioAssay (NCI)
The panel holds about 79,000 compounds, 15% with a hit somewhere; the sample as a whole holds those more often. Active and inactive are the calls of the source. Cut-off read from the data, not from the text of the source: active = growth inhibition above about 70%; inactive = the rest.

Tests used:
[1] = NCI Yeast Anticancer Drug Screen. Data for the rad50 strain (AID 155);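 note: 0% = growth of vehicle-only cultures of the same strain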; conditions: S. cerevisiae rad50 strain growth inhibition, active compounds read high
Procedure, shortened: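 Vehicle-treated cultures provide the reference for the growth inhibition reported for compound-exposed, repair-deficient yeast.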

[2] = NCI Yeast Anticancer Drug Screen. Data for the mec2-1 strain (AID 157); conditions: S. cerevisiae mec2-1 strain, active compounds read high
Procedure, shortened: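 Each compound was tested on mec2-1 yeast, a strain altered in DNA damage repair or cell cycle control. Growth inhibition is reported relative to vehicle.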

[3] = NCI Yeast Anticancer Drug Screen. Data for the sgs1 mgt1 strain (AID 161);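 note: 0% = growth of cultures given vehicle only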; conditions: S. cerevisiae sgs1 mgt1 strain, active compounds read high
Procedure, shortened: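 Read-out: growth inhibition vs vehicle controls. Cells: mutant yeast strain deficient in DNA damage repair.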

[4] = NCI Yeast Anticancer Drug Screen. Data for the cln2 rad14 strain (AID 165);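 note: 0% = growth equal to vehicle treated cultures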; conditions: S. cerevisiae cln2 rad14 strain, active compounds read high
Procedure, shortened: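 Test compounds were added to cln2 rad14 yeast cultures; inhibition of growth was then determined by comparison with vehicle treatment.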

[5] = NCI Yeast Anticancer Drug Screen. Data for the bub3 strain (AID 167); conditions: S. cerevisiae bub3 mutant strain, active compounds read high
Procedure, shortened: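 Mutant yeast screening strain plus compound; vehicle-treated cultures serve as the 0% inhibition reference.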

[6] = NCI Yeast Anticancer Drug Screen. Data for the mlh1 rad18 strain (AID 175); conditions: S. cerevisiae mlh1 rad18 strain growth inhibition, active compounds read high
Procedure, shortened: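 Inhibition values reflect reduced growth of mutant yeast versus vehicle-treated controls following compound exposure; the mutations affect DNA damage repair.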

[7] = at 5.0 µM (retest, dose inferred, filed as 0.5)
[8] = at 50.0 µM (retest, dose inferred, filed as 5.0)

Measured: growth inhibition

O=c1c2ccccc2c2ccccc2n1O
active: [1]; [7] 93% | [1]; [8] 92% | [1]; at 50.0 µM 97.5% | [2]; [7] 95% | [2]; [8] 95% | [2]; at 50.0 µM 97% | [3]; [7] 93% | [3]; [8] 94% | [3]; at 50.0 µM 96.5% | [4]; [7] 76% | [4]; [8] 89% | [4]; at 50.0 µM 93.8% | [5]; [7] 88% | [5]; [8] 91% | [5]; at 50.0 µM 95% | [6]; [7] 94% | [6]; [8] 94% | [6]; at 50.0 µM 98.3%

CC1CCC2(CC1)OCC(C)O2 (configuration not stated)
inactive: [1]; [7] 4% | [1]; [8] 1% | [1]; at 50.0 µM -19.9% | [2]; [7] 16% | [2]; [8] 5% | [2]; at 50.0 µM 5.45% | [3]; [7] -2% | [3]; [8] -12% | [3]; at 50.0 µM -24.4% | [4]; [7] 26% | [4]; [8] 15% | [4]; at 50.0 µM 19.8% | [5]; [7] 27% | [5]; [8] 34% | [5]; at 50.0 µM -0.9% | [6]; [7] 7% | [6]; [8] 1% | [6]; at 50.0 µM -8.8%

CCOC(=O)c1csc(=S)[nH]1
inactive: [1]; [7] 2% | [2]; [7] 2% | [2]; [8] 32% | [3]; [7] -16% | [4]; [7] 5% | [4]; [8] 46% | [4]; at 50.0 µM -12.1% | [5]; [7] -6% | [5]; at 50.0 µM 47% | [6]; [7] 15% | [6]; at 50.0 µM 35.9%
active: [1]; [8] 83% | [1]; at 50.0 µM 76.8% | [2]; at 50.0 µM 80.2% | [3]; [8] 95% | [3]; at 50.0 µM 74.5% | [5]; [8] 86% | [6]; [8] 96%

Cc1cc(-c2ccc(O)c(C)c2)ccc1O
active: [1]; [8] 94% | [1]; at 50.0 µM 83% | [2]; [8] 74% | [3]; [8] 78% | [3]; at 50.0 µM 74.6% | [5]; [8] 98% | [5]; at 50.0 µM 72.5% | [6]; [8] 91% | [6]; at 50.0 µM 71.5%
inactive: [1]; [7] 13% | [2]; [7] -15% | [2]; at 50.0 µM 57.4% | [3]; [7] 0% | [4]; [7] 5% | [4]; [8] 60% | [4]; at 50.0 µM 51.8% | [5]; [7] 23% | [6]; [7] 8%

C1=C(c2ccccc2)CCc2ccccc21
inactive: [1]; [7] 1% | [1]; [8] 14% | [1]; at 50.0 µM 12.7% | [2]; [7] 5% | [2]; [8] -1% | [2]; at 50.0 µM -11.5% | [3]; [7] 5% | [3]; [8] 14% | [3]; at 50.0 µM -1.95% | [4]; [7] 0% | [4]; [8] -14% | [4]; at 50.0 µM 50.9% | [5]; [7] -3% | [5]; [8] 3% | [5]; at 50.0 µM 2.6% | [6]; [7] -4% | [6]; [8] 3% | [6]; at 50.0 µM 1.5%

COc1ccc(C(c2c(O)c3ccccc3oc2=O)N2CCOCC2)c(OC)c1 (configuration not stated)
inactive: [1]; [7] -4% | [1]; [8] 3% | [1]; at 50.0 µM 33.4% | [2]; [7] -6% | [2]; [8] 19% | [2]; at 50.0 µM 23.1% | [3]; [7] -4% | [3]; [8] 4% | [3]; at 50.0 µM 35.6% | [4]; [7] 3% | [4]; [8] -3% | [4]; at 50.0 µM 20.3% | [5]; [7] -2% | [5]; [8] 0% | [5]; at 50.0 µM 69.2% | [6]; [7] -7% | [6]; [8] -3% | [6]; at 50.0 µM 43.4%

CN1CCC(OC(=O)c2ccc3ncccc3c2)CC1
inactive: [1]; [7] -6% | [1]; [8] 6% | [1]; at 50.0 µM 34.6% | [2]; [7] -2% | [2]; [8] 4% | [2]; at 50.0 µM 26.6% | [3]; [7] -2% | [3]; [8] 13% | [3]; at 50.0 µM 17.6% | [4]; [7] -5% | [4]; [8] 2% | [5]; [7] -4% | [5]; [8] 2% | [5]; at 50.0 µM 33.9% | [6]; [7] -7% | [6]; [8] 7% | [6]; at 50.0 µM 32%
active: [4]; at 50.0 µM 85.6%

S=C1NCCNC(=S)SS1
inactive: [1]; [7] 40% | [2]; [7] 8% | [3]; [7] 15% | [3]; at 50.0 µM 48.5% | [4]; [7] 7% | [4]; at 50.0 µM 20.2% | [5]; [7] 10% | [6]; [7] 14% | [6]; at 50.0 µM 44.5%
active: [1]; [8] 97% | [1]; at 50.0 µM 93% | [2]; [8] 99% | [2]; at 50.0 µM 77.6% | [3]; [8] 97% | [4]; [8] 98% | [5]; [8] 99% | [5]; at 50.0 µM 98.8% | [6]; [8] 99%

Cc1ccc(S(=O)(=O)OCCCCOS(=O)(=O)c2ccc(C)cc2)cc1
active: [1]; at 50.0 µM 76%
inactive: [1]; [7] 0% | [1]; [8] 4% | [2]; [7] -7% | [2]; [8] -3% | [2]; at 50.0 µM 26.1% | [3]; [7] -6% | [3]; [8] 4% | [3]; at 50.0 µM 15.7% | [4]; [7] 2% | [4]; [8] -5% | [4]; at 50.0 µM 28.4% | [5]; [7] -2% | [5]; [8] 2% | [5]; at 50.0 µM -17.2% | [6]; [7] 2% | [6]; [8] 1% | [6]; at 50.0 µM 15.1%
